Data as given in PubChem BioAssay (NCI).
Values joined by “and” are separate entries in the source; they are usually repeats but may differ in a detail not shown here. Identical values can stand only once. This is part of a sample that, as a whole, favours compounds with a hit. Of some 79,000 tested, about 15% had one in any assay. The source holds several records for some structures; these can differ, active in one and inactive in another. Active and inactive are the calls of the source. Cut-off read from the data, not from the text of the source: active = growth inhibition above about 70%; inactive = the rest.

Assays:
[1] = NCI Yeast Anticancer Drug Screen. Data for the rad52 strain (AID 147);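 note: 0% = growth of vehicle-treated control cultures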; settings: S. cerevisiae rad52 mutant growth inhibition, stronger effect = higher value
Procedure, shortened: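 DNA repair-defective yeast; compound exposure; growth scored against vehicle controls.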

[2] = NCI Yeast Anticancer Drug Screen. Data for the wt1 strain (AID 149);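 note: 0% = growth of vehicle-treated wt1 cultures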; settings: S. cerevisiae wt1 strain (SPY 50644) growth inhibition, stronger effect = higher value
Procedure, shortened: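 Each compound is tested on wt1 yeast and the loss of growth versus vehicle gives the inhibition value.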

[3] = NCI Yeast Anticancer Drug Screen. Data for the rad50EPP+ strain (AID 151);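 note: 0% = growth of vehicle-treated control cultures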; settings: S. cerevisiae rad50 mutant strain, stronger effect = higher value
Procedure, shortened: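 rad50EPP+ yeast treated with test compounds. Readout: growth vs vehicle control.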

[4] = NCI Yeast Anticancer Drug Screen. Data for the mgt1 strain (AID 153); settings: S. cerevisiae mgt1 mutant growth inhibition, stronger effect = higher value
Procedure, shortened: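 Growth inhibition relative to vehicle controls was scored for the mgt1 yeast strain after compound exposure.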

[5] = NCI Yeast Anticancer Drug Screen. Data for the rad50 strain (AID 155);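 note: 0% = growth of vehicle-only cultures of the same strain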; settings: S. cerevisiae rad50 strain growth inhibition, stronger effect = higher value
Procedure, shortened: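 Vehicle-treated cultures provide the reference for the growth inhibition reported for compound-exposed, repair-deficient yeast.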

[6] = NCI Yeast Anticancer Drug Screen. Data for the mec2-1 strain (AID 157); settings: S. cerevisiae mec2-1 strain, stronger effect = higher value
Procedure, shortened: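 Growth inhibition is read against vehicle-treated controls after compound exposure of the mec2-1 yeast strain, which is defective in DNA damage repair or cell cycle control.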

[7] = NCI Yeast Anticancer Drug Screen. Data for the rad14 strain (AID 159);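 note: 0% = growth of vehicle-treated control cultures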; settings: S. cerevisiae rad14 strain growth inhibition, stronger effect = higher value
Procedure, shortened: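 Inhibition of growth is reported for a repair-deficient yeast mutant following compound treatment, calculated relative to cultures that received vehicle.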

[8] = NCI Yeast Anticancer Drug Screen. Data for the sgs1 mgt1 strain (AID 161);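 note: 0% = growth of cultures given vehicle only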; settings: S. cerevisiae sgs1 mgt1 strain, stronger effect = higher value
Procedure, shortened: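 Compounds are added to genetically altered yeast, and growth is compared with cultures given vehicle alone to give percent inhibition.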

[9] = NCI Yeast Anticancer Drug Screen. Data for the CLN2oe strain (AID 163);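 note: 0% = growth of vehicle-only control cultures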; settings: S. cerevisiae CLN2oe strain, stronger effect = higher value
Procedure, shortened: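 Compound-treated yeast; growth vs vehicle ctrl = % inhibition. Genetically altered strain (cell-cycle control).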

[10] = NCI Yeast Anticancer Drug Screen. Data for the cln2 rad14 strain (AID 165);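 note: 0% = growth equal to vehicle treated cultures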; settings: S. cerevisiae cln2 rad14 strain, stronger effect = higher value
Procedure, shortened: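 Growth inhibition, relative to vehicle-treated controls, is the read-out. The test organism is a yeast strain with defined genetic alterations, cln2 rad14.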

[11] = NCI Yeast Anticancer Drug Screen. Data for the bub3 strain (AID 167); settings: S. cerevisiae bub3 mutant strain, stronger effect = higher value
Procedure, shortened: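 Mutant yeast screening strain plus compound; vehicle-treated cultures serve as the 0% inhibition reference.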

[12] = NCI Yeast Anticancer Drug Screen. Data for the wt2 strain (AID 169); settings: S. cerevisiae wt2 strain growth inhibition, stronger effect = higher value
Procedure, shortened: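 Compound exposure of yeast; growth compared with vehicle controls; inhibition reported.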

[13] = NCI Yeast Anticancer Drug Screen. Data for the mlh1 strain (AID 171);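 note: 0% = growth of vehicle-treated control cultures of the same strain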; settings: S. cerevisiae mlh1 strain growth inhibition, stronger effect = higher value
Procedure, shortened: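 Compounds are applied to a genetically altered yeast strain, and its growth is compared with that of vehicle-treated cultures to give percent inhibition.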

[14] = NCI Yeast Anticancer Drug Screen. Data for the sgs1 strain (AID 173);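 note: 0% = growth of vehicle-only control cultures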; settings: S. cerevisiae sgs1 mutant, stronger effect = higher value
Procedure, shortened: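 Compounds applied to genetically altered yeast; growth compared with vehicle-treated cultures to give % inhibition.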

[15] = NCI Yeast Anticancer Drug Screen. Data for the mlh1 rad18 strain (AID 175); settings: S. cerevisiae mlh1 rad18 strain growth inhibition, stronger effect = higher value
Procedure, shortened: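 Cells of a genetically altered yeast strain, deficient in DNA damage repair, were treated with compound. Their growth was then compared with that of vehicle-treated cultures to give inhibition.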

[16] = NCI Yeast Anticancer Drug Screen. Data for the rad18 strain (AID 177); settings: S. cerevisiae rad18 mutant growth inhibition, stronger effect = higher value
Procedure, shortened: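 Compounds are applied to a repair-deficient yeast strain, and growth is compared with that of vehicle-treated cultures to give percent inhibition.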

[17] = at 5.0 µM (retest, dose inferred, filed as 0.5)
[18] = at 50.0 µM (retest, dose inferred, filed as 5.0)

Measured: growth inhibition

O=C1Nc2ccccc2/C1=C/c1ccccc1
15.8% (inactive) and 98% (active): [11]; at 50.0 µM
63.5% (inactive) and 96.8% (active): [15]; at 50.0 µM
57.1% (inactive) and 96.2% (active): [8]; at 50.0 µM
66.6% (inactive) and 97.2% (active): [6]; at 50.0 µM
active: [1]; at 100.0 µM 80% | [4]; at 100.0 µM 71% | [5]; at 50.0 µM 81.6% and 98% | [5]; at 100.0 µM 82% | [7]; at 100.0 µM 73% | [12]; at 100.0 µM 88% | [13]; at 100.0 µM 81% | [14]; at 100.0 µM 84% | [16]; at 100.0 µM 86%
-40.7% (inactive) and 70.8% (active): [10]; at 50.0 µM
inactive: [1]; at 1.2 µM -2% | [1]; at 3.7 µM -1% | [1]; at 11.0 µM 7% | [1]; at 33.0 µM 37% | [2]; at 1.2 µM -1% | [2]; at 3.7 µM -2% | [2]; at 11.0 µM 0% | [2]; at 33.0 µM 6% | [2]; at 100.0 µM 34% | [3]; at 1.2 µM 0% | [3]; at 3.7 µM 1% | [3]; at 11.0 µM 10% | [3]; at 33.0 µM 35% | [3]; at 100.0 µM 53% | [4]; at 1.2 µM -6% | [4]; at 3.7 µM -22% | [4]; at 11.0 µM -8% | [4]; at 33.0 µM 17% | [5]; at 1.2 µM -3% | [5]; at 3.7 µM 1% | [5]; [17] -113% and -24% | [5]; at 11.0 µM 3% | [5]; at 33.0 µM 39% | [5]; [18] -9% and 10% | [6]; at 1.2 µM -3% | [6]; at 3.7 µM -5% | [6]; [17] -53% and -11% | [6]; at 11.0 µM -8% | [6]; at 33.0 µM 4% | [6]; [18] -56% and 30% | [6]; at 100.0 µM 51% | [7]; at 1.2 µM -4% | [7]; at 3.7 µM 6% | [7]; at 11.0 µM -2% | [7]; at 33.0 µM 14% | [8]; [17] -69% and -10% | [8]; [18] -52% and 29% | [9]; at 1.2 µM -9% | [9]; at 3.7 µM -9% | [9]; at 11.0 µM -12% | [9]; at 33.0 µM -1% | [9]; at 100.0 µM 17% | [10]; [17] -67% and -49% | [10]; [18] -83% and -8% | [11]; at 1.2 µM -9% | [11]; at 3.7 µM -14% | [11]; [17] -46% and -21% | [11]; at 11.0 µM -5% | [11]; at 33.0 µM 9% | [11]; [18] -62% and 22% | [11]; at 100.0 µM 51% | [12]; at 1.2 µM -3% | [12]; at 3.7 µM -3% | [12]; at 11.0 µM 2% | [12]; at 33.0 µM 35% | [13]; at 1.2 µM -5% | [13]; at 3.7 µM 10% | [13]; at 11.0 µM -5% | [13]; at 33.0 µM 30% | [14]; at 1.2 µM 0% | [14]; at 3.7 µM 2% | [14]; at 11.0 µM 10% | [14]; at 33.0 µM 47% | [15]; [17] -122% and -22% | [15]; [18] -79% and 51% | [16]; at 1.2 µM 0% | [16]; at 3.7 µM -1% | [16]; at 11.0 µM 8% | [16]; at 33.0 µM 52%

CCCCc1nnc(NS(=O)(=O)c2ccc(C)cc2)s1
inactive: [1]; at 1.2 µM -14% | [1]; at 3.7 µM -20% | [1]; at 11.0 µM -3% | [1]; at 33.0 µM 37% | [2]; at 1.2 µM -35% | [2]; at 3.7 µM -32% | [2]; at 11.0 µM -18% | [2]; at 33.0 µM 19% | [3]; at 1.2 µM -29% | [3]; at 3.7 µM -34% | [3]; at 11.0 µM -30% | [3]; at 33.0 µM -21% | [3]; at 100.0 µM -35% | [4]; at 1.2 µM -25% | [4]; at 3.7 µM -28% | [4]; at 11.0 µM -12% | [4]; at 33.0 µM 25% | [5]; at 1.2 µM -15% | [5]; at 3.7 µM -13% | [5]; [17] 48% | [5]; at 11.0 µM 0% | [5]; at 33.0 µM 45% | [6]; at 1.2 µM -21% | [6]; at 3.7 µM -19% | [6]; at 11.0 µM -3% | [6]; at 33.0 µM 31% | [6]; at 50.0 µM 50.3% | [7]; at 1.2 µM -51% | [7]; at 3.7 µM -45% | [7]; at 11.0 µM -34% | [7]; at 33.0 µM 6% | [8]; [17] -24% | [8]; [18] 31% | [9]; at 1.2 µM 0% | [9]; at 3.7 µM 2% | [9]; at 11.0 µM 15% | [9]; at 33.0 µM 20% | [10]; [17] 35% | [10]; [18] 56% | [10]; at 50.0 µM 49.5% | [11]; at 1.2 µM -4% | [11]; at 3.7 µM 9% | [11]; [17] 27% | [11]; at 11.0 µM 15% | [11]; at 33.0 µM 47% | [11]; [18] 61% | [11]; at 50.0 µM 68.2% | [12]; at 1.2 µM -28% | [12]; at 3.7 µM -22% | [12]; at 11.0 µM -10% | [12]; at 33.0 µM 20% | [13]; at 1.2 µM -32% | [13]; at 3.7 µM -43% | [13]; at 11.0 µM -24% | [13]; at 33.0 µM 23% | [14]; at 1.2 µM -13% | [14]; at 3.7 µM -22% | [14]; at 11.0 µM -6% | [14]; at 33.0 µM 31% | [15]; at 50.0 µM 59.1% | [16]; at 1.2 µM -12% | [16]; at 3.7 µM 4% | [16]; at 11.0 µM 15% | [16]; at 33.0 µM 36%
active: [1]; at 100.0 µM 83% | [2]; at 100.0 µM 84% | [4]; at 100.0 µM 85% | [5]; [18] 94% | [5]; at 50.0 µM 72% | [5]; at 100.0 µM 86% | [6]; [17] 70% | [6]; [18] 94% | [6]; at 100.0 µM 81% | [7]; at 100.0 µM 82% | [8]; at 50.0 µM 72% | [9]; at 100.0 µM 87% | [11]; at 100.0 µM 85% | [12]; at 100.0 µM 80% | [13]; at 100.0 µM 74% | [14]; at 100.0 µM 80% | [15]; [17] 77% | [15]; [18] 99% | [16]; at 100.0 µM 86%

C#CCN(Cc1ccc2nc(N)[nH]c(=O)c2c1)c1ccc(C(=O)NC(CCC(=O)O)C(=O)O)cc1 (stereo unspecified)
active: [1]; at 33.0 µM 73% | [1]; at 100.0 µM 88% | [5]; at 50.0 µM 77.5% and 72.5% | [5]; at 100.0 µM 89%
67% (inactive) and 82% (active): [5]; [18]
inactive: [1]; at 1.2 µM 19% | [1]; at 3.7 µM 29% | [1]; at 11.0 µM 28% | [2]; at 1.2 µM 2% | [2]; at 3.7 µM 9% | [2]; at 11.0 µM 15% | [2]; at 33.0 µM 17% | [2]; at 100.0 µM 43% | [3]; at 1.2 µM 27% | [3]; at 3.7 µM 37% | [3]; at 11.0 µM 44% | [3]; at 33.0 µM 29% | [3]; at 100.0 µM 41% | [4]; at 1.2 µM -29% | [4]; at 3.7 µM -23% | [4]; at 11.0 µM -27% | [4]; at 33.0 µM 17% | [4]; at 100.0 µM 34% | [5]; at 1.2 µM 26% | [5]; at 3.7 µM 29% | [5]; [17] 12% and 1% | [5]; at 11.0 µM 26% | [5]; at 33.0 µM 69% | [6]; at 1.2 µM -9% | [6]; at 3.7 µM -6%
